# PubChem BioAssay (Tox21)
# A number with no mark means an inactive call. Inconclusive results are not listed. Entries that show only a call come without a potency. Active and inactive are the calls of the source. Unless noted, calls follow the shape of the dose curve; as a rule, active = well fitted curve in the direction sought with a large enough effect in the repeat runs; inconclusive = weak or mixed curves; inactive = no such curve, though single readings can be large; an effect the other way counts as inactive or inconclusive.
# Columns and labels:
# [1] = A CellTox Green Cytotoxicity Assay to monitor cytotoxicity in HEK293 cells - 32 hour (AID 1224881); also: nearly all actives have a fitted effect of over 40% in size; also: potency is read from the fitted curve at half-maximal effect
# Summary of the method: (§1)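 Cytotoxicity was tracked continuously in HEK293 cells by a DNA-binding dye excluded from viable cells. Compounds were transferred in DMSO 5 h after seeding; fluorescence was recorded at intervals up to 40 h.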
# [2] = A CellTox Green Cytotoxicity Assay to monitor cytotoxicity in HEK293 cells - 8 hour (AID 1224884); also: nearly all actives have a fitted effect of over 35% in size; also: potency is read from the fitted curve at half-maximal effect
# Summary of the method: as §1
# [3] = qHTS RealTime-Glo MT Cell Viability Assay in HEK293 cells - 24 hour (AID 1224886); also: top concentration of the series differs between compounds; nearly all actives have a fitted effect of over 50% in size
# Summary of the method: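 Assay medium contained NanoLuc luciferase plus cell-permeant prosubstrate, added with HEK293 cells at 600 cells/well. After 5 h at 37 C/5% CO2 compounds were added; plates stayed at 37 C for 40 h with serial luminescence reads.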
# [4] = qHTS RealTime-Glo MT Cell Viability Assay in HEK293 cells - 8 hour (AID 1224887); also: top concentration of the series differs between compounds; nearly all actives have a fitted effect of over 50% in size
# Summary of the method: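 Nonlytic bioluminescent viability monitoring. HEK293 at 600 cells/well with reagent; 5 h settle; compound transfer by pintool; plates held at 37 C and read at set time points.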
# [5] = A CellTox Green Cytotoxicity Assay to monitor cytotoxicity in HepG2 cells - 8 hour (AID 1224890); also: nearly all actives have a fitted effect of over 45% in size; also: potency is read from the fitted curve at half-maximal effect
# Summary of the method: (§2)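 Real-time, homogeneous cytotoxicity readout: dead-cell DNA staining by CellTox Green in HepG2 monolayers, fluorescence measured at timed intervals up to 40 h of continuous compound exposure.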
# [6] = qHTS assay to identify small molecule antagonists of the estrogen receptor alpha (ER-alpha) signaling pathway using the BG1 cell line in the presence of 0.1 nM 17-beta-estradiol - cell viability counter screen (AID 1259241); also: nearly all actives have a fitted effect of over 40% in size
# Summary of the method: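 Viability in VM7Luc4E2 cells after 22 hr compound exposure under 0.1 nM 17beta-estradiol stimulation, by CellTiter-Fluor.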
# [7] = qHTS assay to identify small molecule antagonists of the androgen receptor (AR) signaling pathway using the MDA cell line in the presence of 0.5 nM R1881 - cell viability counter screen (AID 1259242); also: nearly all actives have a fitted effect of over 45% in size
# Summary of the method: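 Cytotoxicity toward MDA-kb2 cells is measured by CellTiter-Fluor live-cell protease fluorescence after 16 hr compound exposure at 37C in the presence of 0.5 nM R1881 stimulator.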
# [8] = molecular target: Estrogen receptor (Homo sapiens) (UniProt P03372); assay: qHTS assay to identify small molecule antagonists of the estrogen receptor alpha (ER-alpha) signaling pathway using the BG1 cell line in the presence of 0.1 nM 17-beta-estradiol (AID 1259244); also: nearly all actives have a fitted effect of over 50% in size
# Chain of Estrogen receptor (Homo sapiens) (P03372 whole entry, looked up): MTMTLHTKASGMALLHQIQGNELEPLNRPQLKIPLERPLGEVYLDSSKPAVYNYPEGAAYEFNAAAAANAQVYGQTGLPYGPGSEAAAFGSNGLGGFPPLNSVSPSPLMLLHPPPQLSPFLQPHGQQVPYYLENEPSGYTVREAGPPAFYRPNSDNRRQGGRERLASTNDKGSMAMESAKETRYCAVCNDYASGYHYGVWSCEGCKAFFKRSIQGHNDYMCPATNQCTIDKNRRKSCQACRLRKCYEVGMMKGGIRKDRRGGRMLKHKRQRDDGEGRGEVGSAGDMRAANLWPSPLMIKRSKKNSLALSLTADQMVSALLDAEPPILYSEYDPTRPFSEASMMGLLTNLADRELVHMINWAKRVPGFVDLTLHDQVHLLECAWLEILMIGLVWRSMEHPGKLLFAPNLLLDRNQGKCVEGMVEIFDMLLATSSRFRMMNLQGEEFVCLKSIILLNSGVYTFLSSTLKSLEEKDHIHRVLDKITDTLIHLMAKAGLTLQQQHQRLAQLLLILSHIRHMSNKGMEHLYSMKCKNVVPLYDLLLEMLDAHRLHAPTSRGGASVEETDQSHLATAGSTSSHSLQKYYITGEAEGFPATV
# Summary of the method: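 After 5 days in hormone-depleted medium (charcoal-stripped serum, no phenol red), VM7Luc4E2 cells were seeded, incubated 24 h, then co-treated with compound and 0.1 nM (final) estradiol for 22 h before luminescence detection.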
# [9] = qHTS assay to identify small molecule phospholipidosis (PLD) inducers (AID 1259344; active = well fitted curve in the direction sought with a large enough effect; an effect the other way counts as inactive or inconclusive)
# Summary of the method: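 Quantitative HTS in HepG2: compound plus LipidTOX Red dye for 24 h, paraformaldehyde fixation with Hoechst 33342, widefield high-content imaging; amiodarone as positive and DMSO as negative control.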
# [10] = qHTS assay to identify small molecule HDAC inhibitors (AID 1259364); also: nearly all actives have a fitted effect of over 45% in size; also: potency is read from the fitted curve at half-maximal effect; as to activity change, negative = inhibition: top concentration of the series differs between compounds
# Summary of the method: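 Homogeneous cell-based luminescent assay of endogenous class I/II HDAC activity; HCT-116 cells, 2 h compound exposure, 30 min HDAC-Glo development at RT.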
# [11] = qHTS assay to identify small molecule HDAC inhibitors - cell viability counter screen (AID 1259365); also: series mostly up to about 92 µM; nearly all actives have a fitted effect of over 50% in size
# Summary of the method: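 Cytotoxicity was gauged in wild-type HCT-116 cells after a brief 2hr treatment with DMSO-dissolved compounds at 37C and 5% CO2, using CellTiter-Glo luminescence developed for 30min at room temperature.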
# [12] = qHTS assay to identify small molecule agonists of the sonic hedgehog signaling (Shh) pathway - cell viability counter screen (AID 1259366); also: nearly all actives have a fitted effect of over 50% in size; also: potency is read from the fitted curve at half-maximal effect
# Summary of the method: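 Stable Gli1-Luc NIH/3T3 clone, 2,000 cells/well. Compound exposure 24hr at 37C. Read-out: CellTiter-Fluor fluorescence.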
# [13] = qHTS assay to identify small molecule antagonists of the sonic hedgehog signaling (Shh) pathway - cell viability counter screen (AID 1259367); also: nearly all actives have a fitted effect of over 55% in size; also: potency is read from the fitted curve at half-maximal effect
# Summary of the method: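 Seed 3T3 Gli1-Luc cells at 2,000 per well; incubate 4 hr; add compound in DMSO, then conditioned medium; incubate at 37C with 5% CO2; add CellTiter-Fluor after 23 hr; read fluorescence 1 hr later.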
# [14] = qHTS assay to identify small molecule agonists of the sonic hedgehog signaling (Shh) pathway (AID 1259368; calls by dose curve;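 also: NIH/3T3-derived 3T3Gli1-Luc cells carrying a stable Gli1-driven firefly luciferase reporter; series mostly up to about 92 µM; nearly all actives have a fitted effect of over 15% in size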)
# Summary of the method: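 Steps: seed 3T3 Gli1-Luc cells, incubate 4 hr at 37 C, pin-transfer compounds in DMSO alongside a positive control, incubate 24 hr, add luciferase detection reagent, wait 30 min at room temperature, read luminescence.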
# [15] = qHTS RealTime-Glo MT Cell Viability Assay in HepG2 cells - 16 hour (AID 1224885); also: nearly all actives have a fitted effect of over 50% in size
# Summary of the method: (§3)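 qHTS, HepG2, 600 cells/well, RealTime-Glo (NanoLuc + prosubstrate) added with cells; 5 h preincubation; DMSO compound addition; 37 C; luminescence at 0/8/16/24/32/40 h.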
# [16] = A CellTox Green Cytotoxicity Assay to monitor cytotoxicity in HEK293 cells - 16 hour (AID 1224888); also: nearly all actives have a fitted effect of over 35% in size
# Summary of the method: as §1
# [17] = qHTS RealTime-Glo MT Cell Viability Assay in HepG2 cells - 0 hour (AID 1224889); also: nearly all actives have a fitted effect of over 50% in size; also: potency is read from the fitted curve at half-maximal effect
# Summary of the method: as §3
# [18] = A CellTox Green Cytotoxicity Assay to monitor cytotoxicity in HepG2 cells - 0 hour (AID 1224882); also: nearly all actives have a fitted effect of over 35% in size
# Summary of the method: as §2
# [19] = A CellTox Green Cytotoxicity Assay to monitor cytotoxicity in HepG2 cells - 32 hour (AID 1224883); also: nearly all actives have a fitted effect of over 50% in size; also: potency is read from the fitted curve at half-maximal effect
# Summary of the method: as §2
# [20] = molecular target: Androgen receptor (Homo sapiens) (UniProt P10275); assay: qHTS assay to identify small molecule antagonists of the androgen receptor (AR) signaling pathway using the MDA cell line in the presence of 0.5 nM R1881 (AID 1259243); also: nearly all actives have a fitted effect of over 50% in size
# Chain of Androgen receptor (Homo sapiens) (P10275 whole entry, looked up): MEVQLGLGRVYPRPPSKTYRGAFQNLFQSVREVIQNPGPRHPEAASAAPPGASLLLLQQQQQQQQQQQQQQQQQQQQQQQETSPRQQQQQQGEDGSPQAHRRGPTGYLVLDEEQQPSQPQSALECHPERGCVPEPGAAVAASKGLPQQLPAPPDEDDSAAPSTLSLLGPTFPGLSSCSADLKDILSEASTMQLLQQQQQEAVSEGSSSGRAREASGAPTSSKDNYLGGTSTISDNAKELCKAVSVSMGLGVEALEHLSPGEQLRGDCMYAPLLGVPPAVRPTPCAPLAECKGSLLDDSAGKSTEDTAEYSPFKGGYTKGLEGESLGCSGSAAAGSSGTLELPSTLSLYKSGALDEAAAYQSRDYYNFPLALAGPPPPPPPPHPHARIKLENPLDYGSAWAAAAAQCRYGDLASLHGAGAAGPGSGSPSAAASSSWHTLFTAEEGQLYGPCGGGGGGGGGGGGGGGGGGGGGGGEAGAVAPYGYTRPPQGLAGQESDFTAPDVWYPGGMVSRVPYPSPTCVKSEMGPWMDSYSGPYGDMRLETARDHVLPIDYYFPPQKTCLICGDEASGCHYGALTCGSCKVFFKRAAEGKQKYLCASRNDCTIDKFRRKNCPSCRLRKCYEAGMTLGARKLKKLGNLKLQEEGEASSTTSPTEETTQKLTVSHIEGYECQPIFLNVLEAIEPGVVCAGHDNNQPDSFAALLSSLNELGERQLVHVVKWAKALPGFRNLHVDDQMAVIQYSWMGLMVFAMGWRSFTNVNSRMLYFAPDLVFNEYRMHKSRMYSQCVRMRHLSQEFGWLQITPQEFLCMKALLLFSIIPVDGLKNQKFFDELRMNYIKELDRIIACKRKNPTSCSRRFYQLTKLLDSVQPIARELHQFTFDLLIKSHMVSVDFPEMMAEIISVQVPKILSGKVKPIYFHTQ
# Summary of the method: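 Steps: seed MDA-kb2 cells, incubate 5 hr at 37C; pin-transfer compounds in DMSO; add R1881 to 0.5 nM final; incubate 16 hr; add ONE-Glo, wait 30 min at room temperature; read luminescence.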
smiles,measurement,setting,value
O=C(Nc1ccc(S(=O)(=O)N2CCOCC2)cc1)c1cc(Cl)ccc1NS(=O)(=O)c1ccc(Cl)s1,Potency,[1],23.9 µM (active)
same,Potency,[2],23.9 µM (active)
same,Potency,[3],inactive
same,Potency,[4],inactive
same,Potency,[5],26.8 µM (active)
same,Potency,[6],inactive
same,Potency,[7],inactive
same,Potency,[8],inactive
same,Potency,[9],inactive
same,Potency,[10],inactive
same,Potency,[11],inactive
same,Potency,[12],inactive
same,Potency,[13],inactive
same,outcome,[14],inactive
c1ccc(C(O[C@H]2CCCN(CCc3ccc4c(c3)OCO4)C2)c2ccccc2)cc1,Potency,[1],inactive
same,Potency,[2],inactive
same,Potency,[15],inactive
same,Potency,[4],inactive
same,Potency,[16],inactive
same,Potency,[17],inactive
same,Potency,[7],inactive
same,Potency,[8],inactive
same,Potency,[10],inactive
same,Potency,[12],inactive
same,Potency,[13],inactive
same,outcome,[14],inactive
COS(=O)(=O)C(F)(F)F,Potency,[18],inactive
same,Potency,[19],inactive
same,Potency,[2],inactive
same,Potency,[15],inactive
same,Potency,[3],inactive
same,Potency,[4],inactive
same,Potency,[16],inactive
same,Potency,[17],inactive
same,Potency,[5],inactive
same,Potency,[6],inactive
same,Potency,[7],inactive
same,Potency,[10],inactive
same,outcome,[14],inactive
COCC(C)OC(C)=O (centres undefined),Potency,[18],inactive
same,Potency,[19],inactive
same,Potency,[2],inactive
same,Potency,[15],inactive
same,Potency,[3],inactive
same,Potency,[16],inactive
same,Potency,[17],inactive
same,Potency,[5],inactive
same,Potency,[7],inactive
same,Potency,[8],inactive
same,Potency,[10],inactive
same,Potency,[11],inactive
same,Potency,[12],inactive
same,Potency,[13],inactive
same,outcome,[14],inactive
C1CCCNCCC1,Potency,[18],inactive
same,Potency,[19],inactive
same,Potency,[2],inactive
same,Potency,[15],inactive
same,Potency,[3],inactive
same,Potency,[4],inactive
same,Potency,[16],inactive
same,Potency,[5],inactive
same,Potency,[6],inactive
same,Potency,[7],inactive
same,Potency,[11],inactive
same,Potency,[12],inactive
same,Potency,[13],inactive
same,outcome,[14],inactive
CC(CSC(=O)c1ccccc1)C(=O)N1C[C@@H](Sc2ccccc2)C[C@H]1C(=O)O (some centres undefined),cytotoxicity,[18],5.13% [at 15.8 µM]
same,cytotoxicity increase,[19],-3.06% [at 15.8 µM]
same,cytotoxicity increase,[2],0.0018% [at 15.8 µM]
same,"activity change, negative = cytotoxic",[15],2.9% [at 15.8 µM]
same,"activity change, negative = cytotoxicity",[3],-5.81% [at 15.8 µM]
same,"activity change, negative = cytotoxicity",[4],-4.84% [at 15.8 µM]
same,activity change,[16],"-0.144% [at 15.8 µM, active compounds read high]"
same,"activity change, negative = cytotoxicity",[17],-0.48% [at 15.8 µM]
same,cytotoxicity increase,[5],-3.03% [at 15.8 µM]
same,"activity change, negative = cytotoxicity",[6],3.73% [at 19 µM]
same,"viability change, negative = cytotoxic",[7],5.22% [at 19 µM]
same,Potency,[8],inactive
same,Potency,[9],inactive
same,"activity change, negative = inhibition",[10],3.83% [at 19 µM]
same,"activity change, negative = cytotoxicity",[11],-1.25% [at 19 µM]
same,"viability change, negative = cytotoxic",[12],-5.51% [at 19 µM]
same,"viability change, negative = cytotoxic",[13],1.29% [at 19 µM]
CC[N+](C)(CC)CCOC(=O)C(O)(c1ccccc1)C1CCCCC1 (centres undefined),Potency,[18],inactive
same,Potency,[19],inactive
same,Potency,[2],inactive
same,Potency,[15],inactive
same,Potency,[3],inactive
same,Potency,[4],inactive
same,Potency,[16],inactive
same,Potency,[17],inactive
same,Potency,[5],inactive
same,Potency,[6],inactive
same,Potency,[7],inactive
same,Potency,[8],inactive
same,Potency,[9],inactive
same,Potency,[10],inactive
same,Potency,[12],inactive
same,Potency,[13],inactive
same,outcome,[14],inactive
Nc1ncn([C@H]2C[C@H](O)[C@@H](CO)O2)c(=O)n1,Potency,[18],inactive
same,Potency,[19],inactive
same,Potency,[2],inactive
same,Potency,[15],inactive
same,Potency,[3],inactive
same,Potency,[4],inactive
same,Potency,[16],inactive
same,Potency,[17],inactive
same,Potency,[5],inactive
same,Potency,[6],inactive
same,Potency,[7],inactive
same,Potency,[9],inactive
same,Potency,[10],inactive
same,Potency,[11],inactive
same,Potency,[13],inactive
same,outcome,[14],inactive
Clc1ccc2c(c1)CCc1cccnc1C2=C1CCNCC1,Potency,[18],inactive
same,Potency,[19],23.9 µM (active)
same,Potency,[2],inactive
same,Potency,[15],inactive
same,Potency,[4],inactive
same,Potency,[16],inactive
same,Potency,[17],inactive
same,Potency,[5],inactive
same,Potency,[6],inactive
same,Potency,[7],inactive
same,Potency,[8],inactive
same,Potency,[10],inactive
same,Potency,[11],inactive
same,Potency,[12],11.9 µM (active)
same,outcome,[14],inactive
CCCCCCCCCCCCN1CCCCCC1=O,Potency,[1],inactive
same,Potency,[2],inactive
same,Potency,[15],inactive
same,Potency,[16],inactive
same,Potency,[17],inactive
same,Potency,[6],inactive
same,Potency,[7],inactive
same,Potency,[12],inactive
same,Potency,[13],inactive
same,outcome,[14],inactive
CCc1cc(C2=C(C(=O)O)N(c3ccccc3C(F)(F)F)S(=O)(=O)c3ccccc32)cc2c1OCO2,Potency,[18],inactive
same,Potency,[19],inactive
same,Potency,[2],inactive
same,Potency,[15],inactive
same,Potency,[3],inactive
same,Potency,[4],inactive
same,Potency,[16],inactive
same,Potency,[17],24.3 µM (active)
same,Potency,[5],inactive
same,Potency,[6],inactive
same,Potency,[7],inactive
same,Potency,[10],inactive
same,Potency,[13],12.1 µM (active)
same,outcome,[14],inactive
CCNc1cc(O)ccc1C,Potency,[18],inactive
same,Potency,[19],inactive
same,Potency,[2],inactive
same,Potency,[15],inactive
same,Potency,[3],inactive
same,Potency,[4],inactive
same,Potency,[17],inactive
same,Potency,[5],inactive
same,Potency,[7],inactive
same,Potency,[8],inactive
same,Potency,[10],inactive
same,Potency,[11],inactive
same,outcome,[14],inactive
O=C(O)C1(C(=O)Nc2ccc(Cl)cc2Cl)CC1,Potency,[18],inactive
same,Potency,[19],inactive
same,Potency,[2],inactive
same,Potency,[15],inactive
same,Potency,[3],inactive
same,Potency,[4],inactive
same,Potency,[16],inactive
same,Potency,[17],inactive
same,Potency,[5],inactive
same,Potency,[6],inactive
same,Potency,[7],inactive
same,Potency,[20],inactive
same,Potency,[8],inactive
same,Potency,[10],13.7 µM (active)
same,Potency,[11],inactive
same,Potency,[12],inactive
same,Potency,[13],inactive
same,outcome,[14],inactive
C=C1[C@H]2CC[C@@H]3[C@H]2C(C)(C)CCC[C@]13C,Potency,[18],inactive
same,Potency,[19],inactive
same,Potency,[2],inactive
same,Potency,[15],inactive
same,Potency,[3],inactive
same,Potency,[4],inactive
same,Potency,[16],inactive
same,Potency,[17],inactive
same,Potency,[5],inactive
same,Potency,[6],inactive
same,Potency,[7],inactive
same,Potency,[8],inactive
same,Potency,[10],inactive
same,Potency,[11],inactive
same,Potency,[13],inactive
same,outcome,[14],inactive
